# High-throughput results: PubChem BioAssay, National Center for Advancing Translational Sciences (NCATS)
# Compounds with a hit are over-represented: about 0.69% of the library has one in this group of screens.
# Integrin act MD = qHTS for Activators of Integrin-Mediated Alleviation for Muscular Dystrophy; alpha7betagal myoblasts, beta-gal FDG fluorescence, 48 h; Potency, µM (series often up to 38.3 µM), without a hit: at the top dose activation, most hits filed as activators; 350,000 tested, 0.064% active; AID 624291, 2012;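 also: potency is read from the fitted curve at half-maximal effect; 100% = response of the positive control SU9516; nearly all actives have a fitted effect of over 60% in size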
#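 alpha7betagal+/- myoblasts (passage 13, 250/well) treated 48 h at 37C with compounds at 1:260 dilution of DMSO stock. Lysed, then beta-galactosidase activity read as FDG fluorescence (ex 480/em 540) after 30 min, with pre-read for autofluorescence.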
# IL2 activator = qHTS of IL-2 Activators. IL-2 activation reporter assay, cell-based qHTS; stimulated with anti-CD3/CD4/CD28 beads; in transgenic mouse T cells. activation, % (series mostly up to about 46 µM). 360,000 tested, 0.065% active. AID 652025, 2013; in the data active = activation above about 50%; inconclusive = mostly about 30% to 49%; also: 0% is about no effect
#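 Unstimulated transgenic mouse T cells preincubated 60 min with compound, then stimulated with anti-CD3/anti-CD4-coated beads plus anti-CD28 for 18 h at 37 degrees C. IL-2 response read as EGFP and DsRed fluorescence by plate cytometry.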
# PKM2 activator = qHTS Assay for Activators of Human Muscle isoform 2 Pyruvate Kinase; Potency, µM (titrated, usually from 57.5 µM), for the others: at the top dose activation, most hits filed as activators; purified PKM2, Kinase-Glo ATP luminescence, activation; response scale: 0% is enzyme alone, no compound; 260,000 tested, 0.34% active; also: potency is read from the fitted curve at half-maximal effect; % is scaled to controls: 0 for no effect and ±100 for the full control effect; nearly all actives have a fitted effect of over 55% in size
#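 hPK-M2, >95% pure; 0.1 mM ADP / 0.5 mM PEP final; imidazole pH7.2 buffer w/ 7 mM MgCl2, 50 mM KCl; 1 h RT; Kinase-Glo lum. Intermediate enzyme activity for dual inhibitor/activator qHTS.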
# A-T KAP1 phos = qHTS Assay for Identifying a Potential Treatment of Ataxia-Telangiectasia | F2112 A-T fibroblasts, KAP-1 phosphorylation AlphaLISA; neocarzinostatin DNA damage 30 min before lysis | Potency, µM (doses to about 57.5 µM), without a hit: at the highest dose activation, hits mostly activators | 320,000 tested, 0.19% active | AID 485349, 2010; also: potency is read from the fitted curve at half-maximal effect; % of control where 0% means no effect; nearly all actives have a fitted effect of over 45% in size
#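 hTERT-immortalized A-T patient fibroblasts (F2112), 500 cells/well in OPTI-MEM, 1% FBS, got compounds for 60 min, then NCS for 30 min at 37C. Lysates were then assayed for phospho-KAP-1 by AlphaLISA (anti-pKAP1 donor, anti-KAP1 acceptor beads), 6 hr at 25C.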
# Tb PFK inh-1 = qHTS Assay to Find Inhibitors of T. brucei phosphofructokinase | ATP-dependent 6-phosphofructokinase (Trypanosoma brucei brucei), O15648 | T. brucei PFK, ADP-Glo luminescence | Potency, µM (highest dose often 57.5 µM), for the others: at the top dose activity, negative = inhibition, most hits filed as inhibitors | 330,000 tested, 0.17% active | AID 485367, 2010;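 also: potency is read from the fitted curve at half-maximal effect; 0% = uninhibited 1x PFK enzyme wells and -100% = no-enzyme wells; nearly all actives have a fitted effect of over 60% in size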
# Target sequence (O15648 whole entry, looked up): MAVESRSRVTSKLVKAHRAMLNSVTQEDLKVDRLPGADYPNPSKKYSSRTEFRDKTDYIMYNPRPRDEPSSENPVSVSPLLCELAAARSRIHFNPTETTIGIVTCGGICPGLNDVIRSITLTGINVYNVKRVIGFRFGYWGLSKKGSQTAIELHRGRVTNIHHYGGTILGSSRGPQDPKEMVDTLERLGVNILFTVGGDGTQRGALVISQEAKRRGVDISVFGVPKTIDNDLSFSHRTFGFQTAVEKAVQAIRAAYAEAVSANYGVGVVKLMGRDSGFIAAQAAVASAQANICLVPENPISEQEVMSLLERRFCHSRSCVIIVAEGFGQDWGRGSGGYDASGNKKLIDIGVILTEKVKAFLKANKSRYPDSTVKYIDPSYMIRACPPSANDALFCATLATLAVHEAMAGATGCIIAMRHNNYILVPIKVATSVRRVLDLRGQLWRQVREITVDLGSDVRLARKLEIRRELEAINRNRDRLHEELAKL
#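 In TEA buffer at pH 8.0 with 5 mM MgCl2, enzyme (1.25 nM) converted F6P (0.5 mM) and ATP (0.1 mM) for 45 min at room temperature. ADP product was read by luciferase luminescence.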
# TCR activator = Activators of T cell receptors: qHTS campaign; primary human leukocytes, anti-CD3, IL-2 HTRF, 48 h; Potency, µM (highest dose often 9.22 µM), inactives show at the top dose activation of IL-2 secretion, usual class: activators; 330,000 tested, under 10 active; AID 504894, 2011; also: % of control where 0% means no effect
#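 Using a-CD3 beads without co-stimulation, primary human leukocytes were exposed to compounds for 48 hr. An HTRF IL-2 kit measured the cytokine, with europium-to-d2 energy transfer producing emission at 665nm upon 320nm excitation.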
# TbPFK ATP = Tb PFK orthogonal confirmatory assay using ATP depletion (Kinase-Glo Plus) as an alternative measure of Tb PFK activity: Hit Validation | shares compounds with Tb PFK inh-1 | Tb PFK enzyme, ATP depletion, Kinase-Glo Plus luminescence | Potency, µM (doses to about 57.5 µM), for inactives: at the highest dose inhibition | 1,100 tested, 47% active; calls by dose curve; also: potency is read from the fitted curve at half-maximal effect; nearly all actives have a fitted effect of over 60% in size
# Tb PFK inh-2 = Inhibitors of T. brucei phosphofructokinase: Hit Validation; Potency, µM (top dose mostly 57.5 µM), for the others: at the highest dose activity change, negative = inhibition, most hits filed as inhibitors; purified T. brucei PFK, ADP-Glo luminescence, 45 min; shares compounds with Tb PFK inh-1; 1,100 tested, 41% active;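 also: potency is read from the fitted curve at half-maximal effect; plate controls were full PFK enzyme control for no effect and no enzyme control for full effect; nearly all actives have a fitted effect of over 60% in size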
# * marks the source's active call; other numbers are inactive results; ? = inconclusive; nt = no result given; [ ] = dose if it differs, or a comment. Unless noted, calls follow the shape of the dose curve; as a rule, active = well fitted curve in the direction sought with a large enough effect; inconclusive = small, poorly fitted or top-dose-only effect, or another doubt; inactive = no such curve, though single readings can be large; an effect the other way counts as inactive or inconclusive.
SMILES,Integrin act MD,IL2 activator,PKM2 activator,A-T KAP1 phos,Tb PFK inh-1,TCR activator,TbPFK ATP,Tb PFK inh-2
O=C1C=CC(=O)N1CCNc1ncc(C(F)(F)F)cc1Cl,0%,-4,18µM*,-6%,21µM*,4%,5.4µM*,13µM*
CN(C)C(CNC(=O)Cc1ccc(Br)cc1)c1ccccc1 (stereo unspecified),5%,-2,3%,6%,-9%,-1%,nt,nt
CN1C(=O)NC(=O)C(N=Nc2ccc(Cl)cc2)C1=O (stereo unspecified),1%,-3,nt,nt,nt,3%,nt,nt
O=C(Cc1ccccc1)OCC(=O)c1ccccc1,-8%,0,-1%,13%,1%,2%,nt,nt
CN1CCc2nc3sc(C(=O)C45CC6CC(CC(C6)C4)C5)c(N)c3cc2C1,-40%,3,0%,23%,?,9%,-34%,?
Cc1ccc(-c2csc(Nc3ccc(S(N)(=O)=O)cc3)n2)o1,-14%,-2,10µM*,0%,11µM*,-4%,?,?
O=C(NCc1ccc(Cl)c(Cl)c1)c1ccco1,-4%,0,4%,3%,9.5µM*,0%[46.1 µM],6µM*,12µM*
N#Cc1c(N)nc2c(c1N)CC(COc1ccccc1)O2 (stereo unspecified),18%,-2,5%,5%,?,1%,13%,15%
O=S(=O)(Nc1ccc(Cl)cc1)c1ccc(N2CCOCC2)c(NC(=S)NCCN2CCOCC2)c1,1%,-2,-1%,0%,?,-2%,7.6µM*,13µM*
O=C(Oc1ccccc1)N(c1ccccc1)c1ccccc1,-22%,0,-12%,?,-8%,4%,nt,nt
CN(CC(=O)NC(=O)NCc1ccco1)CC(=O)Nc1ccccc1Cl,-27%,-3,4%,-1%,?,4%,nt,nt
CCSc1nnc(NC(=O)COc2ccc3ccccc3c2)s1,14%,-1,-5%,8%,?,-13%,-33%,?
O=C1NC(=O)N(Cc2ccc(F)cc2)C(=O)/C1=C\c1ccc([N+](=O)[O-])s1,-43%,3,-2%,2%,-3%,11%,nt,nt
Fc1cccc(NCc2cn3ccccc3n2)c1,0%,-1,-1%,nt,12µM*,0%,?,-17%
O=C(Cc1ccc(Cl)cc1)Nc1ccc(S(=O)(=O)Nc2ncccn2)cc1,4%,0,-4%,20%,21µM*,2%,11µM*,19µM*
CCCc1cc2c(n1CCO)C(C)C1CN(C(=O)c3ccccc3)C(C)(C(=O)OC)C21 (stereo unspecified),nt,nt,1%,nt,nt,nt,nt,nt
COc1cc(/C=C/c2ccc3cccc([N+](=O)[O-])c3n2)ccc1OCC(=O)O,12%,0,8%,-4%,?,1%,-24%,26%
COc1ccc(CC(=O)OCC(=O)NC2CC2)cc1,-33%,0,nt,2%,24µM*,12%,?,-7%
COC(=O)C1=C(c2cccc(C#N)c2)C[C@@H]2CC[C@H]1N2C(=O)N1CCCCC1,3%,-1,nt,18%,2%,0%,nt,nt
O=C(N/N=C\C=C\c1ccc2c(c1)OCO2)C1COc2ccccc2O1 (stereo unspecified),?,0,1%,-12%,27µM*,-1%[46.1 µM],17µM*,21µM*
O=c1ccnc(NCCc2ccccc2)[nH]1,-2%,0,-24%,nt,9.5µM*,-4%,21µM*,27µM*
C#C[C@]1(O)[C@H](O)CC2C3CC[C@H]4C[C@@H](O)CC[C@]4(C)C3CC[C@@]21C (stereo partly specified),nt,nt,nt,-2%,0%,nt,nt,nt
O=[N+]([O-])c1ccc(CNc2ccc(Cl)cc2)s1,-17%,-1,-3%,-8%,27µM*,-4%,12µM*,27µM*
COC1=C(OC)[C@]23CCc4ccc(OC)c(OC)c4[C@]2(CCN3C)CC1=O,21%,0,nt,-1%,0%,3%,nt,nt
CSc1ccc(C(c2c(C)[nH][nH]c2=O)c2c(C)[nH][nH]c2=O)cc1,-5%,-2,-1%[11.5 µM],2%,15µM*,0%,?,?
SMILES,Integrin act MD,IL2 activator,PKM2 activator,A-T KAP1 phos,Tb PFK inh-1,TCR activator,TbPFK ATP,Tb PFK inh-2
COc1ccccc1NC(=O)c1cn(CCC#N)nc1-c1cccc(Cl)c1,-10%,1,4%,-14%,-2%,-5%,nt,nt
COc1ccc(C(=O)OCC(=O)NCc2ccco2)cc1OC,-8%,0,?,-4%,?,-1%,?,?
CC(=O)c1cc(Cc2csc(C(C)=O)c2)cs1,-8%,-2,0%,-3%,27µM*,7%,13µM*,30µM*
COC(=O)C1=C(c2ccc(OCc3ccccc3)cc2)C[C@@H]2CC[C@H]1N2C(=O)NCCc1ccc(F)cc1,-48%,-1,nt,nt,nt,nt,nt,nt
CCOc1ccc(NC(=O)CCS(=O)(=O)c2ccc(Br)cc2)cc1,2%,0,nt,31%,15µM*,2%,2.7µM*,4.8µM*
O=C1NC(=O)C2(CCN(c3ccccc3)CC2)C(=O)N1,11%,0,nt,nt,nt,2%,nt,nt
Cc1cc(NS(=O)(=O)c2ccc(NC(=O)Cc3ccc([N+](=O)[O-])cc3)cc2)nc(C)n1,34%,1,nt,1%,8.5µM*,-1%[46.1 µM],3.8µM*,6µM*
O=[N+]([O-])c1ccc(C2C3C(c4ccccc4)=NC4(CCCC4)N32)cc1 (stereo unspecified),-6%,-4,2%,3%,0%,0%[46.1 µM],nt,nt
